From PubChem
Rows were chosen to be rich in hits. Some 27% of all compounds tested hit in one or more screens of this group.
CYP2C9 inh: human CYP2C9 inhibition; P11712; CYP2C9 Supersomes, luciferin-H conversion, luminescence; inhibition, % at 5 µM; 96,000 tested, 20% active; AID 777;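 active means blocking of liver enzyme CYP2C9 beyond about 50% at 5 µM, limit read from the data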
Target sequence (P11712 whole entry, looked up): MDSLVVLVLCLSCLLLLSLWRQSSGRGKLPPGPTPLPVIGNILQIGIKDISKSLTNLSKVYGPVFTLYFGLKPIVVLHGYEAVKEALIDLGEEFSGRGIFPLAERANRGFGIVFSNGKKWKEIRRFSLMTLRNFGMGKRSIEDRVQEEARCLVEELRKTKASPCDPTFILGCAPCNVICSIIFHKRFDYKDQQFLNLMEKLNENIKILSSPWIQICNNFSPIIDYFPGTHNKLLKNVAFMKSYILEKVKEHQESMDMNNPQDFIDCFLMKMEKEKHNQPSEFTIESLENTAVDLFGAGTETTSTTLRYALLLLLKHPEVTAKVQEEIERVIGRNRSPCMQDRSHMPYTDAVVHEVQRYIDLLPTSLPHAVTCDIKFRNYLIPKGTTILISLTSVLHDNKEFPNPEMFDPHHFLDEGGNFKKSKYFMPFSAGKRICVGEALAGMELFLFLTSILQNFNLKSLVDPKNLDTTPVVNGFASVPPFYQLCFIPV
sEH inh: soluble epoxide hydrolase (human) inhibition. inhibition, % at 2 µM. recombinant human sEH enzymatic activity assay. AID 707. 91,000 tested, 0.34% active; in the data active means inhibition above about 80%
sEH activator: soluble epoxide hydrolase (human) activation; activation, % at 2 µM; purified human sEH enzymatic activity, activator screen; P34913; 91,000 tested, 0.04% active; in the data active means activation above about 37%
CYP2C19 inh: human CYP2C19 inhibition; P33261; CYP2C19 Supersomes, luciferin-H EGE luminescence, 30 min; inhibition, % at 5 µM; 96,000 tested, 21% active;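 active means CYP2C19 inhibition above a set limit at 5 µM in the primary screen, cut at about 50% in these data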
CYP2C19 activ: increases human CYP2C19 enzyme activity; recombinant CYP2C19, luciferin-H EGE luminescence; hits give high values; 0 = fully inhibited enzyme, 1 = untreated enzyme; P33261; activation factor at 5 µM; 96,000 tested, under 10 active;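 active means activation factor of at least 2 at 5 µM in the primary screen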
CYP2C9 activ: activators of human CYP2C9 | P11712 | recombinant CYP2C9, luciferin-H conversion, luminescence; hits give high values; factor 1 = untreated enzyme, 0 = blocked | activation factor at 5 µM | 96,000 tested, 1.4% active;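 active means activation factor of 2 or more for CYP2C9 at a 5 µM dose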
A number is an active result.

What do the screens show for `COc1cccc(C(=O)NCC2CCN(c3ccc(S(=O)(=O)N4CCOCC4)cc3)CC2)c1`?
CYP2C9 inh: 55; sEH inh: inactive; sEH activator: inactive; CYP2C19 inh: 56; CYP2C19 activ: inactive; CYP2C9 activ: inactive

How did COc1ccccc1NC(=O)Cc1csc(NC(=S)Nc2ccccc2)n1 do in these assays?
CYP2C9 inh: 66; sEH inh: inactive; sEH activator: inactive; CYP2C19 inh: inactive; CYP2C19 activ: inactive; CYP2C9 activ: inactive

Results for CCc1ccc(OCC(=O)NCc2ccco2)c(Br)c1 ?
CYP2C9 inh: 72; sEH inh: inactive; sEH activator: inactive; CYP2C19 inh: 87; CYP2C19 activ: inactive; CYP2C9 activ: inactive

How did CCOC(=O)c1c(NC(=O)CSc2nnc(C)c(=O)[nH]2)sc2c1CCCC2 do in these assays?
CYP2C9 inh: 98; sEH inh: inactive; sEH activator: inactive; CYP2C19 inh: inactive; CYP2C19 activ: inactive; CYP2C9 activ: inactive

Results for COc1ccc(C(=O)O)cc1S(=O)(=O)NCCCN1CCCC1=O ?
CYP2C9 inh: inactive; sEH inh: inactive; sEH activator: inactive; CYP2C19 inh: inactive; CYP2C19 activ: inactive; CYP2C9 activ: inactive

What do the screens show for `CCOc1ccccc1NC(=O)C1CC(=O)n2ncnc2N1` (stereo unspecified)?
CYP2C9 inh: inactive; sEH inh: inactive; sEH activator: inactive; CYP2C19 inh: inactive; CYP2C19 activ: inactive; CYP2C9 activ: inactive

What do the screens show for `COc1ccc(S(=O)(=O)N(C)CC(=O)NCc2cccnc2)cc1Cl`?
CYP2C9 inh: inactive; sEH inh: inactive; sEH activator: inactive; CYP2C19 inh: 54; CYP2C19 activ: inactive; CYP2C9 activ: inactive

What do the screens show for `COC(=O)c1cc(OC)c(OC)cc1NC(=O)CCCCCN1C(=O)CCC1=O`?
CYP2C9 inh: inactive; sEH inh: inactive; sEH activator: inactive; CYP2C19 inh: 62.1; CYP2C19 activ: inactive; CYP2C9 activ: inactive

How did O=C(NC1CCCCC1)C(c1ccncc1)N(Cc1ccccc1)C(=O)c1ccc(-c2ccccc2)[nH]1 (stereo unspecified) do in these assays?
CYP2C9 inh: 95; sEH inh: inactive; sEH activator: inactive; CYP2C19 inh: 93; CYP2C19 activ: inactive; CYP2C9 activ: inactive

How did Cc1onc(-c2ccccc2Cl)c1C(=O)Oc1cc(N)n(S(=O)(=O)c2ccc(F)cc2)n1 do in these assays?
CYP2C9 inh: inactive; sEH inh: inactive; sEH activator: inactive; CYP2C19 inh: inactive; CYP2C19 activ: inactive; CYP2C9 activ: inactive

Results for COc1ccc(-c2cc(C(F)F)n3ncc(C(=O)N4CCN5CCCC5C4)c3n2)cc1 (stereo unspecified) ?
CYP2C9 inh: inactive; sEH inh: inactive; sEH activator: inactive; CYP2C19 inh: inactive; CYP2C19 activ: inactive; CYP2C9 activ: inactive

Results for O=C(Nc1ccccc1)c1ccc2nc(-c3ccco3)c(-c3ccco3)nc2c1 ?
CYP2C9 inh: 67; sEH inh: inactive; sEH activator: inactive; CYP2C19 inh: 61; CYP2C19 activ: inactive; CYP2C9 activ: inactive

How did Cc1cc(C)nc(Nc2n[nH]c(-c3ccccc3Br)n2)n1 do in these assays?
CYP2C9 inh: 74; sEH inh: inactive; sEH activator: inactive; CYP2C19 inh: inactive; CYP2C19 activ: inactive; CYP2C9 activ: inactive

What do the screens show for `Fc1ccccc1C(c1nnnn1C1CCCC1)N1CCN(Cc2ccccc2)CC1` (stereo unspecified)?
sEH inh: inactive; sEH activator: inactive

Results for CC1=CCC2C(=O)N(c3ccc4ccccc4n3)C(=O)C2C1 (stereo unspecified) ?
CYP2C9 inh: inactive; sEH inh: inactive; sEH activator: inactive; CYP2C19 inh: 62; CYP2C19 activ: inactive; CYP2C9 activ: inactive

Results for CC1=N/C(=C\c2ccc([N+](=O)[O-])cc2)C(=O)N1c1ccc(Cl)cc1 ?
CYP2C9 inh: inactive; sEH inh: inactive; sEH activator: inactive; CYP2C19 inh: inactive; CYP2C19 activ: inactive; CYP2C9 activ: inactive

Results for CCc1ccc(/C=N/Nc2nn[nH]n2)cc1 ?
sEH inh: inactive; sEH activator: inactive

Results for CC(=O)c1c(C)n(C)c2ccc(OC(=O)c3ccco3)cc12 ?
CYP2C9 inh: inactive; sEH inh: inactive; sEH activator: inactive; CYP2C19 inh: inactive; CYP2C19 activ: inactive; CYP2C9 activ: inactive

How did CCCCOC(=O)Nc1sc2c(c1C(=O)OC)CCC2 do in these assays?
CYP2C9 inh: inactive; CYP2C19 inh: inactive; CYP2C19 activ: inactive; CYP2C9 activ: inactive

How did COc1ccc(Nc2nc(N)nc(CN3CCOCC3)n2)cc1 do in these assays?
CYP2C9 inh: inactive; sEH inh: inactive; sEH activator: inactive; CYP2C19 inh: inactive; CYP2C19 activ: inactive; CYP2C9 activ: inactive

What do the screens show for `CCC(N)C12CC3CC(CC(O)(C3)C1)C2` (stereo unspecified)?
sEH inh: inactive; sEH activator: inactive

Results for COc1cc(OC)cc(C(=O)OCc2cc3ccccc3[nH]c2=O)c1 ?
CYP2C9 inh: inactive; sEH inh: inactive; sEH activator: inactive; CYP2C19 inh: inactive; CYP2C19 activ: inactive; CYP2C9 activ: inactive

How did FC(F)Sc1ccc(NC(=S)NC2CCCCC2)cc1 do in these assays?
CYP2C9 inh: inactive; sEH inh: inactive; sEH activator: inactive; CYP2C19 inh: 75; CYP2C19 activ: inactive; CYP2C9 activ: 2.4

Results for CCOC(=O)C1CCN(S(=O)(=O)c2c(C)n[nH]c2C)CC1 ?
CYP2C9 inh: 90; sEH inh: inactive; sEH activator: inactive; CYP2C19 inh: 88; CYP2C19 activ: inactive; CYP2C9 activ: inactive

What do the screens show for `Cc1cc(C(=O)CSc2nc3ccccc3n2CCC#N)c(C)n1Cc1cccs1`?
CYP2C9 inh: inactive; sEH inh: inactive; sEH activator: inactive; CYP2C19 inh: 61; CYP2C19 activ: inactive; CYP2C9 activ: inactive

Results for COC(=O)c1ccc(CSc2nnc(CNC(=O)c3cccs3)o2)o1 ?
CYP2C9 inh: inactive; sEH inh: inactive; sEH activator: inactive; CYP2C19 inh: inactive; CYP2C19 activ: inactive; CYP2C9 activ: inactive

What do the screens show for `CC1(C)OC(=O)N(c2cccnc2)C1(C)O` (stereo unspecified)?
CYP2C9 inh: inactive; sEH inh: inactive; sEH activator: inactive; CYP2C19 inh: inactive; CYP2C19 activ: inactive; CYP2C9 activ: inactive

What do the screens show for `O=C(NCc1ccc2c(c1)OCO2)c1cccnc1`?
CYP2C9 inh: inactive; sEH inh: inactive; sEH activator: inactive; CYP2C19 inh: 59; CYP2C19 activ: inactive; CYP2C9 activ: inactive

Results for COc1ccc(C2C(C#N)=C(C)NC3=C2C(=O)CC(C)(C)C3)cc1 (stereo unspecified) ?
CYP2C9 inh: 66; sEH inh: inactive; sEH activator: inactive; CYP2C19 inh: inactive; CYP2C19 activ: inactive; CYP2C9 activ: inactive

What do the screens show for `Cc1cccc2cc3c(nc12)SC(=NCC1CCCO1)N(Cc1ccco1)C3` (stereo unspecified)?
CYP2C9 inh: 57; sEH inh: inactive; sEH activator: inactive; CYP2C19 inh: inactive; CYP2C19 activ: inactive; CYP2C9 activ: inactive

What do the screens show for `COc1ccc(S(=O)(=O)NCc2ccncc2)cc1OC`?
CYP2C9 inh: inactive; CYP2C19 inh: 100; CYP2C19 activ: inactive; CYP2C9 activ: inactive
